# Experimental data taken from ChEMBL document CHEMBL1157539, “Thousands of chemical starting points for antimalarial lead identification” (Nature, 2010).
# System: Plasmodium falciparum
# Assay: GSK_TCMDC: Inhibition of Plasmodium falciparum Dd2 in whole red blood cells, using parasite LDH activity as an index of growth. Test compounds present at 2uM
# Type: functional
row,Structure (SMILES),Inhibition
1,Cc1nc(C)c(CC(=O)Nc2cccc(-c3cccc(-c4nc5cccc(C)c5[nH]4)c3)c2)s1,35%
2,Br.C=CCc1cc(Br)ccc1OCCCON1C(N)=NC(N)=NC1(C)C,97%
3,C=CCN(c1ccc(OC)cc1)S(=O)(=O)c1ccc(Cl)c(C(=O)Nc2cccc(C#N)c2)c1,73%
4,COc1ccc(-c2nc(NC(=O)CSc3ccc([N+](=O)[O-])cc3)sc2C)cc1,100%
5,O=C(Nc1cccc(-c2ccc(CN3CCC(O)CC3)cc2)c1)c1ccc(Cl)cc1.O=C(O)C(F)(F)F,8%
6,O=C(Nc1cccc(-c2ccc(CN3CCC(O)CC3)cc2)c1)c1cccc(Cl)c1.O=C(O)C(F)(F)F,2%
7,COc1cc2nc(NC3CCN(Cc4ccccc4)CC3)nc(N)c2cc1OC,30%
8,O=C(NC1CCN(Cc2cccc(C(F)(F)F)c2)CC1)c1ccc(-c2cccc(Cl)c2)s1.O=C(O)C(F)(F)F,33%
9,CCn1cc(CN2C(=O)C(c3ccccc3)(c3ccccc3)N=C2N)cn1.O=CO,60%
10,CCN(CCCN1CCCCC1)c1cc(C)nc(Nc2ccc(Cl)cc2)n1.Cl,82%
11,CC(C)(C)c1nn(-c2ccc(Cl)cc2)c2[nH]c(=O)c(CNCc3cccs3)cc12,77%
12,Cl.O=C(Nc1ccc(C(=O)Nc2ccc(C3=NCCN3)cc2)cc1)Nc1ccc(C2=NCCN2)cc1,95%
13,O=C(NC1CC1c1ccccc1)N(CCCn1ccnc1)Cc1csc(-c2ccc(CNCc3ccccc3)cc2)n1.O=C(O)C(F)(F)F (stereo unspecified),20%
14,CCN1CCN(c2cc(C)c3cc(NC(=O)c4ccc(OC)c(OC)c4)ccc3n2)CC1,23%
15,COc1cc(F)c2ncc(Cl)c([C@H](O)CN3CCC(NCc4ccc5c(n4)NC(=O)CO5)CC3)c2c1.Cl,99%
16,C=CCn1c(Sc2ccc(C#N)c([N+](=O)[O-])c2)nnc1-c1cc(OC)cc(OC)c1,84%

row,Structure (SMILES),Inhibition
1,CN(CCN)Cc1ccc(-c2ccc(-c3nc4cc(C(F)(F)F)ccc4[nH]3)s2)cc1.O=C(O)C(F)(F)F,98%
2,CN1CCC(NCc2cccc(-c3ccc(S(=O)(=O)NCCN4CCCC4)s3)c2)CC1.O=C(O)C(F)(F)F,1%
3,COc1ccc(Nc2nccc(NCC(O)c3cccc(C(F)(F)F)c3)n2)cc1 (stereo unspecified),33%
4,CCc1ccc(-n2c(NC(=O)c3ccccc3)nc3ccc(S(=O)(=O)NC(C)C(C)C)cc32)cc1 (stereo unspecified),0%
5,CN1CCN(c2ccnc3ccc(NC(=O)Nc4cccc5c(C#N)cccc45)cc23)CC1,40%
6,CCN(CC)CCN(Cc1ccc(-c2ccc(C(F)(F)F)cc2)cc1)C(=O)Cn1c(CCc2cccc(F)c2F)nc(=O)c2sccc21.O=C(O)C(O)C(O)C(=O)O,70%
7,O=C(N[C@@H](Cc1ccccc1)C(=O)O)c1cc(-c2ccc(F)cc2)no1.O=C(N[C@@H](Cc1ccccc1)C(=O)O)c1conc1-c1ccc(F)cc1,49%
8,CC(CCc1ccccc1)NCC(O)c1cccc(C(F)(F)F)c1.Cl (stereo unspecified),98%
9,CCN1CCC(N(Cc2ccc(-c3ccc(C(F)(F)F)cc3)cc2)C(=O)Cn2nc(C)c(=O)cc2SCc2ccc(F)cc2)CC1.O=C(O)C(O)C(O)C(=O)O,94%
10,C[C@H](NC(=O)c1c(CN2CCC(N3CCCCC3)CC2)c(-c2ccccc2)nc2cc(O)ccc12)C1CCCCC1,72%
11,COc1cc2nc(N3CCC(CNC(=O)c4ccc(C(C)=O)cc4)CC3)nc(N)c2cc1OC.O=C(O)C(F)(F)F,15%
12,Cc1ccc2c(=NN=Cc3cccc(Cl)c3)cc(C)[nH]c2c1,52%
13,CC(C)CCN1CCC(Oc2ccc(NC(=O)c3cccs3)cc2Cl)C1.O=C(O)C(F)(F)F (stereo unspecified),93%
14,Br.CC1(C)NC(N)=NC(=N)N1OCCCOc1cccc2ccccc12,86%
15,CN(CCS(C)(=O)=O)Cc1ccc(-c2ccc3ncnc(Nc4ccc(OCc5cccc(F)c5)c(Cl)c4)c3c2)o1.Cc1ccc(S(=O)(=O)O)cc1,65%

# System: HepG2
# Assay: GSK_TCMDC: Percent inhibition of human HepG2 cell line. Test compounds present at 10uM.
# Type: functional
row,Structure (SMILES),Inhibition
1,CC(C)(O)CC(C)(C)c1cc(Cl)ccc1O,5%
2,O=C(Nc1cccc(C(F)(F)F)c1)NC1CCN(c2ccnc3ccccc23)C1.O=C(O)C(F)(F)F (stereo unspecified),23%
3,O=[N+]([O-])c1ccccc1C=NN=c1cc[nH]c2ccccc12,3%
4,COc1ccc2nccc(NC(=O)C3(O)CCC(NCc4ccc5c(c4)NCCS5)CC3)c2n1.Cl (stereo unspecified),1%
5,Cc1cc(NCCc2ccccc2)nc(N/C(=N/CC(=O)OC(C)(C)C)Nc2ccc(C(F)(F)F)cc2)n1.I,23%
6,Cc1noc(=O)c2ccc(NC(=O)C(O)(CSc3ccccc3)CC(C)C)cc12 (stereo unspecified),0%
7,CC(C)CNCc1cccc(-c2ccc(CN(CCCN3CCN(C)CC3)C(=O)CCC3CCCC3)cc2)c1.O=C(O)C(F)(F)F,82%
8,Cc1cc(Cc2ccc(S(=O)(=O)c3cc4c(cc3O)CCN(C)CC4)cc2)ccc1Cl.Cl,7%
9,CC1(CCc2ccccc2)N=C(N)N=C(N)C1c1ccc(Cl)c(Cl)c1.Cl (stereo unspecified),19%
10,Cc1nc(C)c(CC(=O)Nc2cccc(-c3cccc(-c4nc5cccc(C)c5[nH]4)c3)c2)s1,43%
11,Br.C=CCc1cc(Br)ccc1OCCCON1C(N)=NC(N)=NC1(C)C,61%
12,C=CCN(c1ccc(OC)cc1)S(=O)(=O)c1ccc(Cl)c(C(=O)Nc2cccc(C#N)c2)c1,6%
13,COc1ccc(-c2nc(NC(=O)CSc3ccc([N+](=O)[O-])cc3)sc2C)cc1,0%
14,O=C(Nc1cccc(-c2ccc(CN3CCC(O)CC3)cc2)c1)c1ccc(Cl)cc1.O=C(O)C(F)(F)F,46%
15,O=C(Nc1cccc(-c2ccc(CN3CCC(O)CC3)cc2)c1)c1cccc(Cl)c1.O=C(O)C(F)(F)F,11%
16,COc1cc2nc(NC3CCN(Cc4ccccc4)CC3)nc(N)c2cc1OC,27%
17,O=C(NC1CCN(Cc2cccc(C(F)(F)F)c2)CC1)c1ccc(-c2cccc(Cl)c2)s1.O=C(O)C(F)(F)F,26%
18,CCn1cc(CN2C(=O)C(c3ccccc3)(c3ccccc3)N=C2N)cn1.O=CO,7%
19,CCN(CCCN1CCCCC1)c1cc(C)nc(Nc2ccc(Cl)cc2)n1.Cl,23%
20,CC(C)(C)c1nn(-c2ccc(Cl)cc2)c2[nH]c(=O)c(CNCc3cccs3)cc12,5%

row,Structure (SMILES),Inhibition
1,Cl.O=C(Nc1ccc(C(=O)Nc2ccc(C3=NCCN3)cc2)cc1)Nc1ccc(C2=NCCN2)cc1,0%
2,O=C(NC1CC1c1ccccc1)N(CCCn1ccnc1)Cc1csc(-c2ccc(CNCc3ccccc3)cc2)n1.O=C(O)C(F)(F)F (stereo unspecified),6%
3,CCN1CCN(c2cc(C)c3cc(NC(=O)c4ccc(OC)c(OC)c4)ccc3n2)CC1,28%
4,COc1cc(F)c2ncc(Cl)c([C@H](O)CN3CCC(NCc4ccc5c(n4)NC(=O)CO5)CC3)c2c1.Cl,14%
5,C=CCn1c(Sc2ccc(C#N)c([N+](=O)[O-])c2)nnc1-c1cc(OC)cc(OC)c1,12%
6,CN(CCN)Cc1ccc(-c2ccc(-c3nc4cc(C(F)(F)F)ccc4[nH]3)s2)cc1.O=C(O)C(F)(F)F,37%
7,CN1CCC(NCc2cccc(-c3ccc(S(=O)(=O)NCCN4CCCC4)s3)c2)CC1.O=C(O)C(F)(F)F,10%
8,COc1ccc(Nc2nccc(NCC(O)c3cccc(C(F)(F)F)c3)n2)cc1 (stereo unspecified),22%
9,CCc1ccc(-n2c(NC(=O)c3ccccc3)nc3ccc(S(=O)(=O)NC(C)C(C)C)cc32)cc1 (stereo unspecified),48%
10,CN1CCN(c2ccnc3ccc(NC(=O)Nc4cccc5c(C#N)cccc45)cc23)CC1,0%
11,CCN(CC)CCN(Cc1ccc(-c2ccc(C(F)(F)F)cc2)cc1)C(=O)Cn1c(CCc2cccc(F)c2F)nc(=O)c2sccc21.O=C(O)C(O)C(O)C(=O)O,70%
12,O=C(N[C@@H](Cc1ccccc1)C(=O)O)c1cc(-c2ccc(F)cc2)no1.O=C(N[C@@H](Cc1ccccc1)C(=O)O)c1conc1-c1ccc(F)cc1,0%
13,CC(CCc1ccccc1)NCC(O)c1cccc(C(F)(F)F)c1.Cl (stereo unspecified),18%
14,CCN1CCC(N(Cc2ccc(-c3ccc(C(F)(F)F)cc3)cc2)C(=O)Cn2nc(C)c(=O)cc2SCc2ccc(F)cc2)CC1.O=C(O)C(O)C(O)C(=O)O,77%
15,C[C@H](NC(=O)c1c(CN2CCC(N3CCCCC3)CC2)c(-c2ccccc2)nc2cc(O)ccc12)C1CCCCC1,77%
16,COc1cc2nc(N3CCC(CNC(=O)c4ccc(C(C)=O)cc4)CC3)nc(N)c2cc1OC.O=C(O)C(F)(F)F,10%
17,Cc1ccc2c(=NN=Cc3cccc(Cl)c3)cc(C)[nH]c2c1,50%
18,CC(C)CCN1CCC(Oc2ccc(NC(=O)c3cccs3)cc2Cl)C1.O=C(O)C(F)(F)F (stereo unspecified),17%
19,Br.CC1(C)NC(N)=NC(=N)N1OCCCOc1cccc2ccccc12,67%
20,CN(CCS(C)(=O)=O)Cc1ccc(-c2ccc3ncnc(Nc4ccc(OCc5cccc(F)c5)c(Cl)c4)c3c2)o1.Cc1ccc(S(=O)(=O)O)cc1,25%
